Compound activity from PubChem.
In the library only some 10% were active in any assay of this set; here they are far more common.
HEK cytotox: Cytotoxic Profiling in HEK 293 Cell Line of Diverse Libraries Using Quantitative High-Throughput Screening; HEK 293 viability, ATP luminescence (CellTiter-Glo), 48-72 h; Potency, µM (highest dose often 115 µM), inactives show at the top dose activity change, negative = cytotoxicity, usual class: inhibitors; 94,000 compounds, 6.6% hits; AID 1345083, 2018; further: nearly all actives have a fitted effect of over 60% in size
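HEK 293 cells at 250 cells/well were exposed to compounds by pintool transfer for 48 or 72 hr at 37 degree Celsius, 5% CO2. Viability was read as ATP-coupled luminescence with CellTiter-Glo after 10 min at room temperature.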
Luciferase inh: Firefly luciferase inhibition profiling of diverse chemical library using quantitative high-throughput screening. Luciferin 4-monooxygenase (Photinus pyralis), P08659. purified P. pyralis luciferase, luminescence, biochemical. Potency, µM (titrated, usually from 115 µM), hits mostly inhibitors. 76,000 compounds, 2.5% hits. AID 1347043, 2019; further: nearly all actives have a fitted effect of over 65% in size
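Biochemical qHTS: compound (6-point titration) added to 10uM D-luciferin plus 10uM ATP in Tris acetate pH 7.5 buffer with Mg, Tween-20 and BSA, then purified enzyme at 10nM; light output imaged.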
GPT2 inh: Primary qHTS assay for inhibitors of Glutamate pyruvate transaminase 2 (GPT2). Recombinant GPT2, coupled pyruvate oxidase/HRP Amplex Red fluorescence. Potency, µM (top dose mostly 57.7 µM), for the others: at the highest dose activity change, negative = inhibition, actives largely listed as inhibitors. Alanine aminotransferase 2 (Homo sapiens), Q8TD30. 100,000 compounds, 0.25% hits; further: nearly all actives have a fitted effect of over 60% in size
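Inhibition is scored from Amplex Red fluorescence generated when pyruvate oxidase and HRP act on pyruvate released by GPT2. Reactions contain 10ng/uL enzyme, 250uM a-KG and 2mM L-alanine and run 30 min at room temperature.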
NPR1 antag: Natriuretic polypeptide receptor (hNpr1) antagonism - Primary qHTS; Atrial natriuretic peptide receptor 1 (Homo sapiens), P16066; HEK293 hNpr1 GloSensor cGMP, ANP-stimulated luminescence; Potency, µM (doses to about 46.3 µM), for the others: at the top dose activity change, negative = inhibition, most hits filed as inhibitors; 76,000 compounds, 1.6% hits; AID 1347048, 2019; calls by dose curve; further: nearly all actives have a fitted effect of over 60% in size
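Compound pre-incubated 30 min at room temperature on GloSensor-loaded HEK293 cells stably carrying hNpr1 and the pGS-40F cGMP biosensor. Stimulation uses hNppA at 0.1 nM final; luminescence is taken at baseline and 20 min post-agonist.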
3T3 cytotox: Cytotoxic Profiling in NIH 3T3 Cell Line of Diverse Libraries Using Quantitative High-Throughput Screening | 94,000 compounds, 4.3% hits | NIH 3T3 viability, CellTiter-Glo ATP luminescence, 48-72 h | AID 1345082, 2018 | Potency, µM (highest dose often 96.7 µM), inactives show at the highest dose activity change, negative = cytotoxicity, actives largely listed as inhibitors; further: nearly all actives have a fitted effect of over 55% in size
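Luminescent ATP readout (CellTiter-Glo, 10 min RT) after 48 or 72 hr compound exposure of NIH 3T3 cells seeded at 400 cells/well in 1536-well format; quantitative HTS.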
Starred values were filed as active, the others as inactive; i = inactive; ? = inconclusive; / = not tested or not shown; [ ] = another dose, or the depositor's remark. Unless noted, the call rests on the fitted dose curve; in most records, active means well fitted curve in the direction sought with a large enough effect; inconclusive means small, poorly fitted or top-dose-only effect, or another doubt; inactive means no such curve, though single readings can be large; an effect the other way counts as inactive or inconclusive. On the % scale 0 is the no-effect control and ±100 the full control effect; potency means the concentration at half of the fitted maximal effect.

SMILES	HEK cytotox	Luciferase inh	GPT2 inh	NPR1 antag	3T3 cytotox
O=C(c1ccccc1F)N1CCC2(CNc3ccccc3[S+](=O)([O-])N2)C1 (stereo not given)	-2%	i	-5%	17%	-13%
COc1ccccc1-c1cccc(CN2CCCC(C(=O)N3CCCC(C)C3)C2)c1 (stereo not given)	40µM*	/	-4%	/	?
O=C(C1CCCCC1)N1CCC(OC2CCN(Cc3cccnc3)CC2)CC1	-4%	i	i	9%	?
CCCNC(=O)C1c2ccccc2C(=O)N(C2CCCCC2)C12CCCCC2 (stereo not given)	40µM*	i	0%	2%	?
O=C(Nc1ccc2c(N3CCCC3)ncnc2c1)c1cc(F)ccc1F	?	i	-18%	-16%	?
Cc1ccsc1CN1CCC(Oc2cc(Cl)ccc2C(=O)N2CCCCC2)CC1	45µM*	i	5%	1%	?
COc1ccc(CN2Cc3[nH]nc(-c4cnc(OC)nc4)c3CC2=O)cc1	-35%[172 µM]	i	-14%[88.5 µM]	-12%[70.6 µM]	8.9µM*
O=C(NCCc1ccccc1)C1c2ccccc2C(=O)N(Cc2ccccc2)C12CCCC2 (stereo not given)	40µM*	i	i	-12%	32µM*
Cc1cn2nc(C(=O)Nc3ccc(Cl)cc3)cc2c(N(C)Cc2ccccc2)n1	-17%	i	-4%	8%	-20%
O=C(c1ccc2[nH]ncc2c1)N1CCOCC12CCN(Cc1cccc(OC(F)(F)F)c1)CC2	?	i	i	-6%	-15%
CN(C)C[C@@H]1CN(Cc2ccccc2)C[C@H]1NC(=O)c1nn(C)c2ccccc12	40µM*	/	i	/	?
COc1ccccc1-c1ccc(C(=O)N2CCC(C(=O)N3CCC(Cc4ccccc4)CC3)CC2)cc1	?	/	4%	/	22µM*
Cc1ccc(C(=O)N[C@H]2CO[C@H]3[C@@H]2OC[C@@H]3n2cc(CC3CCCCC3)nn2)cc1	?	i	1%[88.5 µM]	-4%[70.6 µM]	35µM*
CC(C)c1noc(C2Cc3ccccc3N2C(=O)NC2CCCC2)n1 (stereo not given)	-23%	i	-1%	8%	32µM*
O=C1NC2(CCCN(Cc3ccccc3C(F)(F)F)C2)COc2ccccc21 (stereo not given)	?	i	-6%	16%	?
COc1ccc(NC(=O)Cn2cccc2-c2nc(-c3ccccc3)no2)cc1OC	32µM*	i	1%	5%	32µM*
COCc1ccc(C(=O)N2CCC(c3[nH]ncc3-c3ccccc3)CC2)o1	-3%	i	-5%	-2%	-22%
CN(Cc1ccccc1)Cc1cc(C[C@@H]2C[C@H](NC(=O)C3CCC3)C2(C)C)no1	35µM*	i	?	?	?
COc1ccccc1C(=O)NC1CCN(c2ccc3nnc(-c4ccccc4)n3n2)CC1	35µM*	/	/	/	?
Cc1c(Cl)cc(C(=O)NCC2CNCCOC2)cc1Cl (stereo not given)	?	i	i	2%	?
COc1ccccc1-c1cccc(CN2CCCC(C(=O)N(C)C)C2)c1 (stereo not given)	?	/	-3%[88.5 µM]	/	?
CCNC(=O)N1Cc2[nH]cnc2C[C@H]1c1nc(-c2ccc(F)c(Cl)c2)no1	?	i	-8%[88.5 µM]	-23%[70.6 µM]	?
COCCCNC(=O)c1cn2cc(-c3ccc(OC)cc3)sc2n1	79µM*	/	-11%[88.5 µM]	/	40µM*
Fc1ccc(-c2noc(-c3nnn4c3COC(c3ccc(Cl)cc3)C4)n2)cc1 (stereo not given)	-3%	i	i	-10%	0%
O=C(Nc1cccnc1)c1nc2c(o1)CCN(Cc1ccc(F)c(F)c1)CC2	?	71µM*	1%[88.5 µM]	28µM*	?
Cc1nc(NCc2nc(C)c3c(n2)CCCC3)cc(C2CC(O)C2)n1 (stereo not given)	2%	i	i	2%	?
